# Data published in PubChem BioAssay (NCI).
# The panel holds about 83,000 compounds, 20% with a hit somewhere; the sample as a whole holds those more often.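 How to read the values: 0–100, growth inhibition (40 = 60% inhibited); 0, no net growth; -100 to 0, cell death (-40 = 40% of starting cells died; -100 = all dead).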 Unmarked numbers belong to inactive results. Active and inactive are the calls of the source. Rule for the calls: active = growth percent below 10; inactive = the rest.
# Experiments:
# Test in all cases: NCI-60 one-dose screen, 48 h (100 = growth as untreated, 0 = no growth, -100 = all killed)
# Settings in all cases: 10 µM unless noted
# SK-MEL-2 melanoma = test system: SK-MEL-2 melanoma
# EKVX NSCLC = test system: EKVX NSCLC
# SN12C renal = test system: SN12C renal
# UO-31 renal = test system: UO-31 renal
# TK-10 renal = test system: TK-10 renal
# ACHN renal = test system: ACHN renal
# A498 renal = test system: A498 renal
# CCRF-CEM leukemia = test system: CCRF-CEM leukemia
# MOLT-4 leukemia = test system: MOLT-4 leukemia
# SR leukemia = test system: SR leukemia
Structure (SMILES),growth (SK-MEL-2 melanoma),growth (EKVX NSCLC),growth (SN12C renal),growth (UO-31 renal),growth (TK-10 renal),growth (ACHN renal),growth (A498 renal),growth (CCRF-CEM leukemia),growth (MOLT-4 leukemia),growth (SR leukemia)
C(=C\c1cn(-c2ccccc2)nc1-c1ccccc1)/c1nnc(-c2c[nH]c3ccccc23)o1,86%,50.8%,27.9%,73.2%,22.8%,40%,109%,78.8%,69.4%,48.1%
FC(F)(F)c1ccc2c(Nc3cccc(C4CC(c5ccccc5)=NN4c4ccc(Cl)cc4)c3)ccnc2c1 (stereo not given),87.2%,82.6%,37.7%,35.9%,82.3%,73.3%,66.3%,3.45% (active),4.86% (active),-10.9% (active)
CC(=O)OC[C@]12CC[C@@H](c3cn(Cc4ccc(Cn5cc([C@@H]6CC[C@]7(COC(C)=O)CC[C@]8(C)[C@H](CC[C@@H]9[C@@]%10(C)CC[C@H](OC(C)=O)C(C)(C)[C@@H]%10CC[C@]98C)[C@@H]67)nn5)cc4)nn3)[C@@H]1[C@H]1CC[C@@H]3[C@@]4(C)CC[C@H](OC(C)=O)C(C)(C)[C@@H]4CC[C@@]3(C)[C@]1(C)CC2,97%,104%,106%,90.7%,95.1%,97.1%,105%,102%,97.1%,98%
CC1CCCN(CCCCCOc2ccc3oc4ccccc4c(=O)c3c2)C1 (stereo not given),82.3%,84%,64.3%,61.2%,82.3%,98.9%,75.9%,70.9%,49%,36.4%
Cc1[nH]c(N=Nc2ccccc2)nc1N=Nc1ccccc1,39.8%,20.5%,39.2%,-22% (active),13.1%,7.3% (active),35%,-24.1% (active),13.8%,23.1%
C=C1C(=O)O[C@H]2[C@H]1CC/C(COC(=O)N1CCC[C@H]1C(=O)Nc1ccc(OC)c(C(N)=O)c1O)=C\CC[C@@]1(C)O[C@@H]21,66.5%,77%,12.9%,41.2%,-4.11% (active),30.6%,87.9%,-12.6% (active),8.14% (active),13.9%
C#CC[C@@H]1C[C@]2(C)[C@H]3CC[C@@H]4[C@H]5[C@H](C(=C)C)CC[C@]5(C(=O)O)CC[C@@]4(C)[C@]3(C)CC[C@H]2C(C)(C)[C@H]1O,80.3%,55.4%,39.3%,23.5%,85.7%,6.77% (active),82.7%,34.1%,26.8%,45.5%
COc1ccc(-c2cc(C(=O)N3N=C(c4ccc(N)cc4)CC3c3ccc(OC)cc3)c3cc(OC)ccc3n2)cc1 (stereo not given),64.5%,68.9%,61.8%,56.6%,93.8%,54.5%,71.3%,63.3%,54.5%,19.4%
CCCS(=O)(=O)Nc1ccc(F)c(C(=O)c2c[nH]c3ncc(-c4ccc(OCCCC5CCCCN5)nc4)cc23)c1F (stereo not given),58.5%,89.7%,62.5%,102%,81.2%,92.3%,64.8%,56.5%,43.1%,43.1%
CCC1=C[C@H]2CN(CCc3c([nH]c4ccccc34)[C@@](C(=O)OC)(c3cc4c(cc3OC)N(C)[C@H]3[C@@](O)(C(=O)OC)[C@H](OC(C)=O)[C@]5(CC)[C@@H]6C[C@@H]6CN6CC[C@]43[C@@H]65)C2)C1,13.2%,35.5%,30.1%,14.7%,28.9%,19.1%,-15.2% (active),-5.97% (active),4.19% (active),-9.46% (active)
COC(=O)[C@]1(C)CCC[C@]2(C)[C@H]3C[C@H]4C(C(C)C)=C[C@]3(CC[C@H]21)[C@@H]1C(=O)N(CCC#N)C(=O)[C@@H]14,88.6%,79.5%,90.2%,76.1%,104%,96.3%,105%,61.8%,38.2%,80.4%
O=C(CCc1nnco1)c1nc2ccc([N+](=O)[O-])cc2[nH]1,94.7%,94%,107%,74.9%,146%,101%,126%,109%,97.9%,91.5%
Cc1c(Br)cccc1NC(=O)c1sc2nc3c(cc2c1N)CN(Cc1ccccc1)CC3,25.5%,34.3%,28.1%,48.2%,49.8%,39.6%,-8.85% (active),3.86% (active),10.3%,9.33% (active)
CC1(C)Cc2c(Br)c(Br)c(Br)c(OCC(O)CN3CCOCC3)c2O1 (stereo not given),-46.5% (active),102%,104%,-87.3% (active),67%,93.4%,84.3%,9.89% (active),40.1%,24.9%
N#Cc1ccc(N2Cc3cc(Cl)ccc3OC3=C2C(=O)N(Cc2ccc(F)cc2)C3=O)cc1,-46.5% (active),37.4%,-24.9% (active),-85.7% (active),-79.4% (active),-92.9% (active),120%,-20% (active),-34.5% (active),-33.5% (active)
Nc1c(C(=O)Nc2cccc3ccccc23)sc2nc3c(cc12)CCCCC3,50.5%,40.4%,43.4%,51.9%,62.8%,53.6%,-1.52% (active),9.18% (active),15.9%,19.9%
O=[N+]([O-])c1ccc(Oc2ccc(-c3ccccc3)cc2)cc1,103%,85.1%,96.6%,79.5%,88.5%,101%,84.5%,78.3%,70.4%,77.8%
CCOC(=O)c1c(C)nc2c(c1N)/C(=C/c1cccs1)C(=O)N2c1ccc(OC)cc1,33%,49.8%,39.4%,16.5%,35.7%,31.5%,35.1%,92.2%,80.5%,55.8%
COc1ccc(/C=C/C(=O)Nc2ncnc3nc[nH]c23)cc1,96.2%,100%,96.2%,87.8%,103%,111%,108%,79.2%,68.9%,73.4%
COc1cc2nc3c(=O)n(-c4ccc(C#N)cc4)cnn3c(=O)c2cc1OC,94.4%,93.9%,99%,83.6%,104%,100%,113%,143%,91.3%,94.1%
COc1cc(NC(=O)Nc2cnc(Nc3ccc(N4CCOCC4)cc3)nc2Oc2ccc(F)cc2)cc(OC)c1,101%,108%,61.8%,93%,116%,99.9%,102%,92.9%,77.2%,66.2%
O=C1C(Cl)=C(NCCCN(CCCNC2=C(Cl)C(=O)c3ccccc3C2=O)C2=C(Cl)C(=O)c3ccccc3C2=O)C(=O)c2ccccc21,79.4%,80%,4.16% (active),58.1%,146%,74.6%,100%,34.6%,31.6%,2.55% (active)

Structure (SMILES),growth (SK-MEL-2 melanoma),growth (EKVX NSCLC),growth (SN12C renal),growth (UO-31 renal),growth (TK-10 renal),growth (ACHN renal),growth (A498 renal),growth (CCRF-CEM leukemia),growth (MOLT-4 leukemia),growth (SR leukemia)
O=C1CCc2ccccc2N1,101%,75.5%,99.1%,90.3%,88.2%,100%,111%,107%,110%,93.5%
N#Cc1c(NC(=O)c2cccs2)[n+]([O-])c2cc(C(F)(F)F)ccc2[n+]1[O-],55.8%,87.1%,108%,80.5%,104%,102%,123%,94.7%,75.9%,79.8%
O=C1CCC23OC(c4ccccc4N12)C(O)C(O)C3O (stereo not given),94.7%,107%,103%,86.9%,89.1%,109%,104%,101%,98.3%,112%
C[C@H]1[C@H](C)CC[C@]2(C(=O)OCCOCCOCC[P+](c3ccccc3)(c3ccccc3)c3ccccc3)CC[C@]3(C)C(=CC[C@@H]4[C@@]5(C)CC[C@H](OC(=O)C(Cl)Cl)C(C)(C)[C@@H]5CC[C@]43C)[C@H]12,-21.5% (active),-3.78% (active),-6.85% (active),3.95% (active),12.7%,-1.41% (active),6.28% (active),7.44% (active),-6.91% (active),-33.5% (active)
COc1cc(-c2csc(NC(=O)Nc3cc(Cl)cc(Cl)c3)n2)cc(OC)c1OC,75.2%,1.71% (active),-84% (active),-66% (active),-68.9% (active),-33% (active),-25.9% (active),13.5%,16.3%,-4.59% (active)
Oc1ccc(CNNc2ccnc3c(O)cccc23)c2cccnc12,31.4%,8.17% (active),45.4%,23.7%,30.7%,15.2%,74.7%,18.7%,13.4%,20.4%
O=C(Nc1ccc2ncnc(Nc3ccc(F)c(Cl)c3)c2c1)c1ccccc1,87.5%,61.2%,71.2%,63.3%,36.8%,37%,67.6%,98.6%,63.4%,66.7%
COc1ccc2nc3nc4ccc[nH]c4cc3c2c1,108%,67.6%,89.7%,61.5%,82.2%,76%,94.4%,97.5%,93.6%,43.6%
COc1cc(-c2nn(-c3ccc(Br)cc3)cc2CO)ccc1O,100%,92.5%,97.1%,59.9%,110%,100%,77.2%,54.9%,57.1%,65.4%
O=CN1N=C(c2ccc(F)cc2)CC1c1cccc(Nc2ccnc3cc(C(F)(F)F)ccc23)c1 (stereo not given),54.2%,50.6%,81%,44.6%,62.7%,54.4%,49.6%,44.8%,23.1%,20.2%
O=C1CC23OC(C(O)c4ccccc4N12)C1C(c2ccccc2)=NOC13 (stereo not given),40.8%,57.7%,42.9%,45.1%,102%,52.7%,71%,68.3%,37.2%,22.2%
COc1ccccc1Nc1nnc(-c2ccc(Cl)cc2)o1,34.4%,50.8%,59.6%,69.5%,68.9%,72.2%,45.3%,38%,19.5%,19.7%
COc1ccc(C2CC(c3ccc(OC)cc3O)=NN2c2ccc(S(N)(=O)=O)cc2)cc1 (stereo not given),58.7%,20.9%,54.2%,27.6%,43.9%,29.1%,71.2%,13.5%,4.82% (active),8.1% (active)
COc1cc(C(=O)N2CCN(c3ccccc3OC)CC2)c(NC(=O)c2cnccn2)cc1OCc1ccccc1,85.7%,57.2%,88.6%,39%,102%,92.5%,84.9%,-44% (active),52.4%,60.7%
CCCCCOC(=O)c1ccccc1O,111%,94.2%,105%,91.2%,99.5%,107%,102%,99.5%,97%,85.1%
N#Cc1c(-c2ccc(F)cc2)nc(N=Nc2c(O)[nH]c3ccccc23)nc1N1CCOCC1,105%,77.6%,30.4%,60.4%,65.4%,65.5%,80.8%,77.4%,95.3%,88.2%
C#CCN(CCCOc1ccc(Cl)cc1Cl)CCCSC(=O)CCCCCN1/C(=C\C=C2/CCCC(/C=C/C3=[N+](CCCCCC(=O)[O-])c4ccccc4C3(C)C)=C2Cl)C(C)(C)c2ccccc21,-29% (active),61.6%,5.06% (active),94.9%,50.3%,102%,13%,-1.58% (active),-18.7% (active),-16.2% (active)
CCN(CC)c1ccc2c(c1)Oc1nc(N)c(C#N)c(N)c1C2Sc1ccc(OC)cc1 (stereo not given),-61.2% (active),4.46% (active),4.18% (active),-44.7% (active),23.1%,32.2%,106%,0.612% (active),2.47% (active),-9.3% (active)
C=C(C)[C@@H]1CC[C@]2(C(=O)O)CC[C@]3(C)[C@H](CC[C@@H]4[C@@]5(C)C[C@@H](CC#Cc6ccccc6)C(=O)C(C)(C)[C@@H]5CC[C@]43C)[C@@H]12,61.1%,28.6%,43.7%,28.9%,33.3%,23.8%,32.9%,24.9%,22.3%,38%
CC(=O)c1ccc(NC(=O)CSc2nnc(-c3cc(-c4ccc(C)cc4)nc4ccccc34)o2)cc1,81.5%,78.3%,20%,11.5%,43%,63.6%,70.5%,53.6%,43.5%,-12.5% (active)
O=Cc1[nH]c(Sc2ccccc2)c2ccccc12,81.6%,76.1%,77.7%,48.6%,80.3%,96.6%,95.3%,12.1%,17%,59.3%
